As a reminder, the inhibition is the change of the read-out against control, counted positive when it falls.

Results filed as inconclusive are left out. Calls of active or inactive are those of the source. Unless noted, no stated cut-off is given here; in the data, active means inhibition above about 80%; inactive means the rest.

Data on 3 compounds can be found in PubChem BioAssay.

Experiment [1] is described as follows: growth inhibition of DIPG glioma cells, dose response, cell-based, SU-DIPG-XIII, MIPE4.0, CellTiter-Glo, qHTS (AID 1347061; cut-off not given, nearly all actives have AC50 up to about 37 µM;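 further: cells exposed to compound for 48 hours before readout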). Conditions: SU-DIPG-XIII viability, CellTiter-Glo ATP luminescence. For orientation: Cellular ATP, detected with luciferase, serves as a proxy for viable cell number.
A short description of experiment [2]: circadian clock period modulators, cell-based, LOPAC library, luminescence reporter (AID 2774; call rule not given here;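 further: values are relative to mean of DMSO wells on each plate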). Particulars: circadian reporter cells, at 7 µM, actives lie on both sides.
Experiment [3] is described as follows: growth inhibition of DIPG glioma cells, dose response, cell-based, SU-DIPG-XIII, MIPE5.0, CellTiter-Glo, qHTS (AID 1347064; cut-off not given, nearly all actives have AC50 up to about 23 µM). Conditions: SU-DIPG-XIII viability, CellTiter-Glo ATP luminescence.
Experiment [4] is described as follows: viability loss in pontine glioma line – cell-based, SU-DIPG-XXV, MIPE5.0, CellTiter-Glo, qHTS, dose response (AID 1347065; cut-off not given, nearly all actives have AC50 up to about 26 µM;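 further: cells exposed to compound for 48 hours before ATP readout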). Conditions: CellTiter-Glo ATP luminescence.
Experiment [5] can be described thus: JHH-DIPG-1 glioma cell viability, MIPE5.0 library, CellTiter-Glo luminescence, qHTS (AID 1347067; cut-off not given, nearly all actives have AC50 up to about 26 µM;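 further: cells exposed to compound for 48 hours before readout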). Conditions: JHH-DIPG-1 glioma viability, CellTiter-Glo ATP luminescence.
The nature of experiment [6]: SU-DIPG-XXV glioma cell viability, MIPE5.0 library, qHTS (AID 1347068; cut-off not given, nearly all actives have IC50 up to about 30 µM). In general terms: qHTS replaces the single test concentration by a dilution series.
Experiment [7] can be described thus: LFS_MB_P medulloblastoma growth inhibition, cell-based, chromothripsis tumors, cisplatin or BGB combos (AID 1671449).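 Further: cells exposed for 96 hours; 0% = vehicle DMSO and 100% = killing by high DMSO.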 Particulars: LFS_MB_P medulloblastoma cells.
The nature of experiment [8]: HDN33 neuroblastoma growth inhibition, cell-based, chromothripsis tumors, cisplatin or BGB combos (AID 1671450).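 Further: cells exposed to compound for four days; 0% = vehicle DMSO and 100% = cell killing by high DMSO.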 Particulars: HDN33 neuroblastoma cells, stronger effect = higher value.
A short description of experiment [9]: ICB984 medulloblastoma cell growth inhibition, synergistic combos for chromothripsis tumors, cisplatin or BGB combos (AID 1671451; call rule not given here;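 further: cells exposed for 96 hours before readout; 0% = vehicle DMSO and 100% = killing by high DMSO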). Conditions: ICB984 medulloblastoma cells, drug combinations, stronger effect = higher value.
Experiment [10] is described as follows: LFS_MB_1R medulloblastoma cell growth inhibition, synergistic combos for chromothripsis tumors, cisplatin or BGB combos (AID 1671452).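 Further: cells exposed for 96 hours before readout.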 Particulars: LFS_MB_1R medulloblastoma cells, stronger effect = higher value.
A short description of experiment [11]: HTB85 osteosarcoma cell growth inhibition, synergistic combos for chromothripsis tumors, BGB or cisplatin IC20 combos (AID 1671453).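 Further: cells exposed for 96 hours before readout; 0% = vehicle DMSO and 100% = high DMSO killing control.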 Particulars: HTB85 osteosarcoma cells, drug combinations, stronger effect = higher value.
A short description of experiment [12]: CRL2098 osteosarcoma cell growth inhibition, synergistic combos for chromothripsis tumors, BGB or cisplatin IC20 combos (AID 1671454).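 Further: cells exposed for 96 h before readout; 0% = vehicle DMSO and 100% = killing by high DMSO.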 Particulars: CRL2098 osteosarcoma cells, drug combinations, stronger effect = higher value.
Experiment [13] is described as follows: HD-MB03 medulloblastoma cell growth inhibition, synergistic combos for chromothripsis tumors, BGB or cisplatin IC20 combos (AID 1671455; in the data active means inhibition above about 83%;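 further: 0% = vehicle DMSO and 100% = high DMSO as cytotoxic control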). Particulars: HD-MB03 medulloblastoma cells, stronger effect = higher value.
The nature of experiment [14]: UWB1.289 ovarian carcinoma cell growth inhibition, synergistic combos for chromothripsis tumors, BGB or cisplatin combos (AID 1671456).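 Further: cells exposed to compound for four days; 0% = vehicle DMSO and 100% = killing by high DMSO.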 Particulars: UWB1.289 ovarian carcinoma cells, stronger effect = higher value.
The nature of experiment [15]: MDA-MB-436 breast carcinoma cell growth inhibition, synergistic combos for chromothripsis tumors, BGB or cisplatin combos (AID 1671458; call rule not given here;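 further: cells exposed for 96 hours; 0% = vehicle DMSO and 100% = killing by high DMSO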). Particulars: MDA-MB-436 breast carcinoma growth inhibition, drug combinations, stronger effect = higher value.
Experiment [16] in a line: growth inhibition of BT084 medulloblastoma cells, cell-based, ICGC_MB145, cisplatin and BGB IC40 combos (AID 1671461).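 Further: cells exposed to drugs for 96 hours; 0% = vehicle DMSO and 100% = high DMSO full killing control.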 Conditions: drug combinations, stronger effect = higher value.
Experiment [17] can be described thus: growth inhibition of RCMB18 medulloblastoma cells, cell-based, cisplatin and BGB IC40 combos (AID 1671462).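 Further: cells exposed to compound for four days.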 Particulars: stronger effect = higher value.
A short description of experiment [18]: growth inhibition of CRL1545 osteosarcoma cells, cell-based, cisplatin and BGB IC20 combos (AID 1671464).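 Further: cells exposed to compound for 96 hours before readout; 0% = vehicle DMSO and 100% = high DMSO killing control.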 Particulars: stronger effect = higher value.
Setting [19] is: measured here: combination with BGB IC40, at 0.05 µM.
Where [20] appears, read: measured here: with BGB IC20 combination, at 0.5 µM.
Where [21] appears, read: measured here: with cisplatin IC20 combination, at 0.5 µM.
The mark [22] stands for this setting: measured here: combination with cisplatin, at 0.5 µM.

In the case of `COc1nc(N)nc2c1ncn2[C@@H]1O[C@H](CO)[C@@H](O)[C@@H]1O`, the compound was called inactive in experiment [1].

For `CC1=C(C)C(=O)C(CCCCC#CCCCC#CCO)=C(C)C1=O`, in [2], the period change is -0.105 h (inactive).

For the compound `O=c1[nH]c(=O)n([C@H]2C[C@H](O)[C@@H](CO)O2)cc1C(F)(F)F`, the outcome in experiment [1], in experiment [3], in [4], in [5] and in experiment [6] was inactive. Also, the inhibition is 36.4% (inactive) in [7] (at 0.5 µM, stronger effect = higher value); -2.27% in [7] (measured here: combination with BGB IC20, at 0.005 µM); -21% in [7] (measured here: combination with BGB IC40, at 0.005 µM); -26.7% in experiment [7] (setting [19]); 71.9% in [7] (measured here: combination with cisplatin, at 0.5 µM, stronger effect = higher value); -10% in [7] (measured here: combination with cisplatin, at 5 µM, stronger effect = higher value). In addition, the inhibition in experiment [8] (BGB combo, at 5 µM) is 76.1%; in experiment [8] (at 0.5 µM), -26.4% (inactive); in experiment [8] (cisplatin combo, at 5 µM), 74.4%; in [8] (setting [20]), -34.8%; in [8] (setting [21]), -33.1%; in experiment [8] (single agent, at 5 µM) it was 78.3%. Moreover, the inhibition was -20% in experiment [9] (BGB IC20 combo, at 0.005 µM); -34.3% in experiment [9] (BGB IC40 combo, at 0.005 µM); -24% in [9] (BGB IC40 combo, at 0.05 µM); -27.9% (inactive) in experiment [9] (at 0.5 µM); -27.5% in experiment [9] (cisplatin combo, at 0.05 µM); -36.1% in experiment [9] (cisplatin combo, at 0.5 µM). For the same compound, the inhibition in experiment [9] (cisplatin combo, at 5 µM) was -29.6%; in experiment [9] (measured here: 5 uM single agent, at 5 µM), -19.3%; in experiment [10] (at 0.5 µM) it was -42% (inactive); in experiment [10] (setting [19]), -48.3%; in [10] (setting [22]), -37.1%; in experiment [10] (measured here: combination with cisplatin, at 5 µM), -50.8%. In addition, the inhibition in experiment [11] (at 0.5 µM) is -26.4% (inactive); in experiment [11] (measured here: with BGB IC20, at 0.5 µM), -56.9%; in [11] (measured here: with BGB IC20, at 5 µM), -39.6%; in experiment [11] (measured here: with cisplatin IC20, at 0.5 µM), -12.8%; in [11] (measured here: with cisplatin IC20, at 5 µM) it was 1.86%; in [11] (single agent, at 5 µM), 7.02%. For the same compound, the inhibition in experiment [12] (at 0.5 µM) was -101% (inactive); in [12] (measured here: combination with BGB at IC20, at 0.5 µM), -90.6%; in experiment [12] (measured here: combination with cisplatin at IC20, at 0.5 µM) it was -100%; in [13] (at 0.5 µM) it was 46.7% (inactive); in experiment [13] (measured here: combo with BGB at IC20, at 0.5 µM) it was 44.2%; in experiment [13] (measured here: combo with cisplatin at IC20, at 0.5 µM), 72.4%. Further, the inhibition was -11.1% (inactive) in experiment [14] (at 0.5 µM); -14.4% in experiment [14] (measured here: inhibition with BGB combination, at 0.05 µM); -6.35% in [14] (measured here: inhibition with cisplatin combination, at 0.05 µM); -22.5% (inactive) in experiment [15] (at 0.5 µM); -18.8% in experiment [15] (measured here: BGB combination, at 0.5 µM); 1.19% in experiment [15] (measured here: BGB combination, at 5 µM). The inhibition in experiment [15] (measured here: cisplatin combination, at 0.5 µM) was -44.6%; in [15] (measured here: cisplatin combination, at 5 µM) it was 12.8%; in experiment [16] (at 0.5 µM), -27.4% (inactive); in experiment [16] (cisplatin combination, at 0.5 µM), -13.4%; in experiment [16] (cisplatin combination, at 5 µM), -12.4%; in experiment [16] (measured here: BGB IC40 combination 0.05 uM, at 0.05 µM), -6.58%. Besides, the inhibition was -41.3% in [16] (single agent, at 5 µM); -14.2% (inactive) in experiment [17] (at 0.5 µM); -41.9% in [17] (cisplatin combo, at 5 µM); -13.9% in experiment [17] (measured here: BGB IC40 combination, at 0.05 µM); -28.5% in experiment [17] (setting [22]); -39.2% in [17] (single agent, at 5 µM). For the same compound, the inhibition in [18] (at 0.5 µM) is -43.3% (inactive); in experiment [18] (setting [20]), -61.7%; in experiment [18] (setting [21]), -37.1%; in experiment [18] (single agent, at 0.05 µM), -89%; in experiment [18] (single agent, at 5 µM) it was 33.7%.
